Source: PubChem BioAssay (NCI)
This is part of a sample that, as a whole, favours compounds with a hit. Of some 79,000 tested, about 15% had one in any assay. Activity calls are given as the source filed them. Rule as the data show it: active = growth inhibition above about 70%; inactive = the rest.

Columns and labels:
[1] = NCI Yeast Anticancer Drug Screen. Data for the rad52 strain (AID 147);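 also: 0% = growth of vehicle-treated control cultures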; details: S. cerevisiae rad52 mutant growth inhibition, active compounds read high
How it was run: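 Vehicle-treated cultures served as the reference for growth inhibition of compound-exposed yeast bearing a DNA repair mutation.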

[2] = NCI Yeast Anticancer Drug Screen. Data for the wt1 strain (AID 149);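 also: 0% = growth of vehicle-treated wt1 cultures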; details: S. cerevisiae wt1 strain (SPY 50644) growth inhibition, active compounds read high
How it was run: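 wt1 strain grown with compound or vehicle; inhibition taken from the growth difference.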

[3] = NCI Yeast Anticancer Drug Screen. Data for the rad50EPP+ strain (AID 151);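 also: 0% = growth of vehicle-treated control cultures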; details: S. cerevisiae rad50 mutant strain, active compounds read high
How it was run: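 In this screen, rad50EPP+ yeast were exposed to compounds. Growth inhibition was scored against vehicle-treated controls.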

[4] = NCI Yeast Anticancer Drug Screen. Data for the mgt1 strain (AID 153); details: S. cerevisiae mgt1 mutant growth inhibition, active compounds read high
How it was run: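 mgt1 strain exposed; growth vs vehicle control recorded as inhibition.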

[5] = NCI Yeast Anticancer Drug Screen. Data for the rad50 strain (AID 155);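 also: 0% = growth of vehicle-only cultures of the same strain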; details: S. cerevisiae rad50 strain growth inhibition, active compounds read high
How it was run: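 DNA repair mutant yeast, compound exposure, growth read-out; inhibition is taken relative to vehicle.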

[6] = NCI Yeast Anticancer Drug Screen. Data for the mec2-1 strain (AID 157); details: S. cerevisiae mec2-1 strain, active compounds read high
How it was run: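 Vehicle-treated cultures served as reference for growth inhibition of compound-exposed mec2-1 yeast.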

[7] = NCI Yeast Anticancer Drug Screen. Data for the rad14 strain (AID 159);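 also: 0% = growth of vehicle-treated control cultures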; details: S. cerevisiae rad14 strain growth inhibition, active compounds read high
How it was run: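 DNA repair-defective yeast, compound-exposed; % growth inhibition derived by comparison with vehicle-treated controls.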

[8] = NCI Yeast Anticancer Drug Screen. Data for the sgs1 mgt1 strain (AID 161);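 also: 0% = growth of cultures given vehicle only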; details: S. cerevisiae sgs1 mgt1 strain, active compounds read high
How it was run: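 Test agents were incubated with a DNA-repair-mutant yeast strain. Growth was then read and compared against vehicle-treated controls.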

[9] = NCI Yeast Anticancer Drug Screen. Data for the CLN2oe strain (AID 163);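 also: 0% = growth of vehicle-only control cultures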; details: S. cerevisiae CLN2oe strain, active compounds read high
How it was run: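 Inhibition relative to vehicle-treated yeast is reported. Cells: strain with genetic alteration in cell-cycle control, grown with compound.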

[10] = NCI Yeast Anticancer Drug Screen. Data for the cln2 rad14 strain (AID 165);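 also: 0% = growth equal to vehicle treated cultures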; details: S. cerevisiae cln2 rad14 strain, active compounds read high
How it was run: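 Each compound was tested on cln2 rad14 yeast. Inhibition of growth was calculated against vehicle-exposed controls.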

[11] = NCI Yeast Anticancer Drug Screen. Data for the bub3 strain (AID 167); details: S. cerevisiae bub3 mutant strain, active compounds read high
How it was run: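 In this screen, a yeast mutant lacking normal mitotic checkpoint function is challenged with compound. Relative growth versus vehicle gives the inhibition value.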

[12] = NCI Yeast Anticancer Drug Screen. Data for the wt2 strain (AID 169);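 also: 0% = growth of vehicle-treated yeast cultures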; details: S. cerevisiae wt2 strain growth inhibition, active compounds read high
How it was run: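 Inhibition of yeast growth was determined after compound treatment, normalised to controls receiving only vehicle.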

[13] = NCI Yeast Anticancer Drug Screen. Data for the mlh1 strain (AID 171);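 also: 0% = growth of vehicle-treated control cultures of the same strain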; details: S. cerevisiae mlh1 strain growth inhibition, active compounds read high
How it was run: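 Vehicle-normalised growth inhibition of a repair- or checkpoint-altered yeast strain following compound treatment.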

[14] = NCI Yeast Anticancer Drug Screen. Data for the sgs1 strain (AID 173);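 also: 0% = growth of vehicle-only control cultures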; details: S. cerevisiae sgs1 mutant, active compounds read high
How it was run: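 Screen format: yeast with repair or checkpoint alterations, compound exposure, growth read relative to vehicle.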

[15] = NCI Yeast Anticancer Drug Screen. Data for the mlh1 rad18 strain (AID 175); details: S. cerevisiae mlh1 rad18 strain growth inhibition, active compounds read high
How it was run: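 Vehicle-treated cultures served as the reference for growth inhibition in a yeast strain carrying DNA damage repair alterations exposed to each compound.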

[16] = NCI Yeast Anticancer Drug Screen. Data for the rad18 strain (AID 177); details: S. cerevisiae rad18 mutant growth inhibition, active compounds read high
How it was run: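 Test articles were incubated with altered yeast defective in DNA damage repair. Results are given as inhibition of growth versus vehicle.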

[17] = at 5.0 µM (retest, dose inferred, filed as 0.5)
[18] = at 50.0 µM (retest, dose inferred, filed as 5.0)

Measured: growth inhibition

C=CCC1=C(C)C(OC(=O)/C=C/c2ccccc2)CC1=O (stereo unspecified)
active: [11]; [18] 79%
inactive: [1]; at 1.2 µM -4% | [1]; at 3.7 µM 0% | [1]; at 11.0 µM 2% | [1]; at 33.0 µM 5% | [1]; at 100.0 µM 39% | [2]; at 1.2 µM -2% | [2]; at 3.7 µM -5% | [2]; at 11.0 µM -5% | [2]; at 33.0 µM -2% | [2]; at 100.0 µM -3% | [3]; at 1.2 µM -1% | [3]; at 3.7 µM 0% | [3]; at 11.0 µM 6% | [3]; at 33.0 µM 7% | [3]; at 100.0 µM 15% | [4]; at 1.2 µM -6% | [4]; at 3.7 µM -2% | [4]; at 11.0 µM -1% | [4]; at 33.0 µM 2% | [4]; at 100.0 µM 29% | [5]; at 1.2 µM 2% | [5]; at 3.7 µM 1% | [5]; [17] 10% | [5]; at 11.0 µM 2% | [5]; at 33.0 µM 8% | [5]; [18] 19% | [5]; at 50.0 µM 2.25% | [5]; at 100.0 µM 39% | [6]; at 1.2 µM -4% | [6]; at 3.7 µM -4% | [6]; [17] -11% | [6]; at 11.0 µM -4% | [6]; at 33.0 µM 0% | [6]; [18] -18% | [6]; at 50.0 µM 5.6% | [6]; at 100.0 µM 7% | [7]; at 1.2 µM 1% | [7]; at 3.7 µM 2% | [7]; at 11.0 µM 4% | [7]; at 33.0 µM 5% | [7]; at 100.0 µM 18% | [8]; [17] 23% | [8]; [18] 39% | [8]; at 50.0 µM 19.4% | [9]; at 1.2 µM 2% | [9]; at 3.7 µM 2% | [9]; at 11.0 µM 5% | [9]; at 33.0 µM 15% | [9]; at 100.0 µM 28% | [10]; [17] 17% | [10]; [18] 36% | [10]; at 50.0 µM 33.5% | [11]; at 1.2 µM 7% | [11]; at 3.7 µM 20% | [11]; [17] 25% | [11]; at 11.0 µM 33% | [11]; at 33.0 µM 36% | [11]; at 50.0 µM 40.6% | [11]; at 100.0 µM 47% | [12]; at 1.2 µM -10% | [12]; at 3.7 µM -11% | [12]; at 11.0 µM -8% | [12]; at 33.0 µM -5% | [12]; at 100.0 µM 12% | [13]; at 1.2 µM -3% | [13]; at 3.7 µM -2% | [13]; at 11.0 µM -2% | [13]; at 33.0 µM 3% | [13]; at 100.0 µM 42% | [14]; at 1.2 µM -9% | [14]; at 3.7 µM 26% | [14]; at 11.0 µM 6% | [14]; at 33.0 µM 6% | [14]; at 100.0 µM 53% | [15]; [17] 15% | [15]; [18] 59% | [15]; at 50.0 µM 5.85% | [16]; at 1.2 µM -5% | [16]; at 3.7 µM 0% | [16]; at 11.0 µM -1% | [16]; at 33.0 µM 5% | [16]; at 100.0 µM 31%

C[S+](C)C1(c2ccccc2)C(=O)c2ccccc2C1=O
active: [1]; at 100.0 µM 73% | [3]; at 100.0 µM 72% | [5]; [18] 76% | [5]; at 50.0 µM 77% | [5]; at 100.0 µM 72%
inactive: [1]; at 1.2 µM 8% | [1]; at 3.7 µM 11% | [1]; at 11.0 µM 20% | [1]; at 33.0 µM 35% | [2]; at 1.2 µM 1% | [2]; at 3.7 µM 2% | [2]; at 11.0 µM 1% | [2]; at 33.0 µM 3% | [2]; at 100.0 µM 12% | [3]; at 1.2 µM 1% | [3]; at 3.7 µM 3% | [3]; at 11.0 µM 9% | [3]; at 33.0 µM 36% | [4]; at 1.2 µM 2% | [4]; at 3.7 µM 1% | [4]; at 11.0 µM 4% | [4]; at 33.0 µM 3% | [4]; at 100.0 µM 36% | [5]; at 1.2 µM 1% | [5]; at 3.7 µM 7% | [5]; [17] 7% | [5]; at 11.0 µM 18% | [5]; at 33.0 µM 42% | [6]; at 1.2 µM 3% | [6]; at 3.7 µM 0% | [6]; [17] -9% | [6]; at 11.0 µM 0% | [6]; at 33.0 µM 11% | [6]; [18] 1% | [6]; at 50.0 µM -11.7% | [6]; at 100.0 µM 30% | [7]; at 1.2 µM 1% | [7]; at 3.7 µM 0% | [7]; at 11.0 µM 2% | [7]; at 33.0 µM 6% | [7]; at 100.0 µM 22% | [8]; [17] 6% | [8]; [18] 6% | [8]; at 50.0 µM 1.35% | [9]; at 1.2 µM 1% | [9]; at 3.7 µM 2% | [9]; at 11.0 µM 8% | [9]; at 33.0 µM 13% | [9]; at 100.0 µM 26% | [10]; [17] 6% | [10]; [18] 10% | [10]; at 50.0 µM 9.8% | [11]; at 1.2 µM 1% | [11]; at 3.7 µM 2% | [11]; [17] -7% | [11]; at 11.0 µM 2% | [11]; at 33.0 µM 8% | [11]; [18] 10% | [11]; at 50.0 µM 35.9% | [11]; at 100.0 µM 30% | [12]; at 1.2 µM 2% | [12]; at 3.7 µM -1% | [12]; at 11.0 µM 0% | [12]; at 33.0 µM 6% | [12]; at 100.0 µM 32% | [13]; at 1.2 µM 1% | [13]; at 3.7 µM -1% | [13]; at 11.0 µM 0% | [13]; at 33.0 µM 7% | [13]; at 100.0 µM 30% | [14]; at 1.2 µM -1% | [14]; at 3.7 µM -2% | [14]; at 11.0 µM -1% | [14]; at 33.0 µM 16% | [14]; at 100.0 µM 52% | [15]; [17] 10% | [15]; [18] 10% | [15]; at 50.0 µM 27.9% | [16]; at 1.2 µM 5% | [16]; at 3.7 µM 9% | [16]; at 11.0 µM 16% | [16]; at 33.0 µM 36% | [16]; at 100.0 µM 54%
